HSF1 inh: HSF1 inhibition | NIH3T3-HGL HSE-luciferase, MG132-induced, luminescence 8 h; active compounds read low | activity change, negative = inhibition, % at 7.5 µM (by protocol) | 300,000 compounds, 0.77% hits | AID 2098;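 active means more than half of replicate wells show activity change below -50%, luminescence cut by over half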;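 further: luciferase reports HSF-1 transcriptional activity via heat shock element; 0% = median of DMSO wells and -100% = zero luminescence signal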
S1P4 antagonist: antagonists of human S1P4 receptor; 220,000 compounds, 0.26% hits; O95977; AID 1510; inhibition, % at 4.98 µM; S1P4-expressing cells, antagonist mode, reporter read-out; in the data active means inhibition above about 29%;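 further: 0% = wells stimulated with agonist and 100% = vehicle wells without agonist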
Target sequence (O95977 whole entry, looked up): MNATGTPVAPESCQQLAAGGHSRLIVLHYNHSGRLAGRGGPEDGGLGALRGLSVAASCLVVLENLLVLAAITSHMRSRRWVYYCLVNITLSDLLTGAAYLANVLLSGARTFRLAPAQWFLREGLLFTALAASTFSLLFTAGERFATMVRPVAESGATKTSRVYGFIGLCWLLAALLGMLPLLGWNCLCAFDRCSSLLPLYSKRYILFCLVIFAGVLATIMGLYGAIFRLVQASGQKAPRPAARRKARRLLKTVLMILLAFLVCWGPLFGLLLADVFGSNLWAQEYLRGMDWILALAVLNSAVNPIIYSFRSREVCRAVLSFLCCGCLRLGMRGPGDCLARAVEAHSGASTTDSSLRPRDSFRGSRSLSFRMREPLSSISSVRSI
HSF1 activator: increases HSF-1 driven luciferase reporter signal; NIH3T3-HGL HSF-1 luciferase reporter, MG132, 8 h; 100% = twice DMSO control signal; activation, % at 9 µM; 300,000 compounds, 1.7% hits; AID 504408;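 active means mean replicate activation of at least 50% with a set share of replicates each reaching 50%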;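 further: 0% = median of the neutral control wells and 100% = twice that signal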
S1P4 agonist: human S1P4 receptor agonism; AID 1509; S1P4-expressing cell line, agonist reporter assay; 220,000 compounds, 0.35% hits; O95977; activation, % at 4.98 µM; in the data active means activation above about 11%;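 further: 0% = DMSO vehicle and 100% = reference agonist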
Hsp70 act: transcriptional activators of Hsp70 | HeLa Hsp70 promoter luciferase reporter, luminescence; scaled: vehicle 0, proteasome-inhibitor control 100% | activation, % at 10 µM | 200,000 compounds, 0.04% hits;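 active means activation above the mean across all tested compounds plus 3 SD, cutoff set per campaign, cut at about 5.5% in these data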;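 further: 100% = MG132 at 30 µM as the positive control and 0% = DMSO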
S1P3 antag: antagonists of human S1P3 receptor | Q99500 | CHO S1P3 NFAT-BLA reporter, FRET fluorescence, antagonist mode | inhibition, % at 4.98 µM | 170,000 compounds, 0.27% hits | AID 485;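 active means inhibition above the plate cutoff, the mean inhibition of test wells on that plate plus 3 SD, cut at about 28% in these data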;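 further: cells challenged with S1P at its EC80 of 0.8 µM; blue over green emission ratio from cleaved BLA substrate after 4 h stimulation; 0% = S1P-stimulated wells and 100% = unstimulated DMSO-only wells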
* hit, by the source's call; nt = not tested or not shown. Compounds with a hit are over-represented: about 2.9% of the library has one in this group of screens.

SMILES | HSF1 inh | S1P4 antagonist | HSF1 activator | S1P4 agonist | Hsp70 act | S1P3 antag
Cc1ccc2c(c1)C1CN(C)CCC1N2C(=O)Cc1cccs1 (stereo unspecified) | -14 | -17 | -10 | 1 | 0 | -15
C=CCNC(=O)c1c(N)n(Cc2ccco2)c2nc3ccccc3nc12 | 97 | -19 | 134* | 2 | 0 | nt
Fc1cccc(F)c1CN1CCN(c2ccc(Cl)cc2)CC1 | 15 | nt | 60* | nt | nt | nt
CCCCc1ccc(NC2=NCCCS2)cc1 | -1 | nt | -7 | nt | nt | nt
O=C(c1ccc(Cl)cc1)C1CCCN(Cc2cccc3cnccc23)C1 (stereo unspecified) | 14 | -8 | 32 | 1 | 0 | 10
Cc1cccc(-n2c(-c3ccccc3)nc3ccccc3c2=O)n1 | 1 | 11 | 22 | 1 | 0 | -5
CC(=O)c1c(C)n(CCCOC(C)C)c2ccc(O)cc12 | -56* | -9 | -67 | 0 | 0 | 5
COC(=O)[C@@H]1[C@@H](C(=O)OC)C2(c3ccccc3-c3ccccc32)N(c2ccc(Cl)cc2)N1C#N | -96* | 24 | -96 | -2 | 0 | nt
CCCN1CCc2cc(O)cc3c2[C@H]1Cc1ccc(O)c(O)c1-3 | 39 | nt | 24 | nt | nt | nt
COc1ccccc1NC(=O)c1cn(CCC#N)nc1-c1ccc(F)cc1 | 9 | nt | 2 | nt | nt | nt
O=C(CN1CC(c2ccccc2)CC1=O)NCc1ccc(F)cc1 (stereo unspecified) | -66* | 12 | -74 | 0 | 0 | -11
C=CCn1c(O)c(C(C)=Nc2cccc(C(F)(F)F)c2)c(=O)[nH]c1=O | -3 | 7 | -8 | -1 | nt | 0
O=C1N(c2ccc(Cl)cc2)C(c2cccnc2)N2CCCN12 (stereo unspecified) | 14 | -5 | 18 | 1 | 0 | -3
O=C(O)C1C2CCC(O2)C1C(=O)Nc1ccc(F)c(F)c1 (stereo unspecified) | -9 | nt | -2 | nt | nt | nt
Cn1ncnc2c(=O)n(C)c(=O)nc1-2 | -95* | nt | -95 | nt | nt | 105*
OC1CCCCC1N1CCC(c2ccccc2)CC1 (stereo unspecified) | -5 | -20 | -30 | 1 | 0 | 4
CCC1=CCN(CCc2c(C)[nH]c3ccccc23)CC1 | -2 | nt | -1 | nt | nt | nt
COc1ccc(CCNC2CCCCC2)cc1 | -4 | -8 | -2 | 1 | 0 | -13
CCOc1cccc(C2NCc3ccccc3-n3cccc32)c1O (stereo unspecified) | 80 | 13 | 93* | 1 | 0 | -3
COc1cccc(NC(=O)CN2CC(c3ccccc3)CC2=O)c1 (stereo unspecified) | -6 | 5 | -5 | 0 | 0 | nt
O=C(c1ccc2c(c1)OCO2)N1CCC2(CC1)OCCO2 | -68* | -26 | -76 | 1 | 0 | 8
O=c1[nH]c(=S)[nH]c(O)c1N=Nc1ccc2c(c1)OCCO2 | 46 | -10 | 73* | 1 | nt | -31
Cc1ccc(-c2nn(Cc3ccccc3)cc2C=O)cc1C | 45 | -30 | 70* | 1 | 0 | -3
COC(=O)C1=C(C(=O)OC)C2OC1c1cc3ccccc3cc12 | 59* | nt | 59* | nt | nt | nt
COc1cc(/C=N/NC(=O)CN2CC(c3ccccc3)CC2=O)ccc1OC(=O)N(C)C (stereo unspecified) | -2 | 3 | 6 | -2 | 0 | nt
SMILES | HSF1 inh | S1P4 antagonist | HSF1 activator | S1P4 agonist | Hsp70 act | S1P3 antag
Cc1ccc(N2C(=O)NC(=O)/C(=C/c3cnn(-c4ccc(C)cc4)c3)C2=O)cc1 | -70* | -6 | -75 | 1 | 0 | -12
O=C(NC1(C(F)(F)F)Oc2ccccc2O1)N1CCC2(CC1)OCCO2 | 6 | 3 | 20 | 1 | 0 | nt
CC(C)(C)NC(=O)NC(=O)CN1CC=C(c2ccccc2)CC1 | 12 | 4 | 61* | 1 | 0 | -5
COc1ccc(C2=CC(c3ccc(OC)c(OC)c3)c3c(c4ccccc4oc3=O)O2)cc1OC (stereo unspecified) | -56* | -11 | -64 | 0 | nt | 13
C=CCn1c(O)c(C(CC)=Nc2ccc3c(c2)CCC3)c(=O)[nH]c1=O | 30 | -10 | 74* | 2 | nt | 10
CC(=O)OC1(c2ccccc2)CCN(C)CC1(C)C (stereo unspecified) | -1 | -6 | -2 | 2 | 0 | -19
Cc1cc(OCC(=O)N2CCC(C(=O)NCC(C)C)CC2)c2c3c(c(=O)oc2c1)CCCC3 | 6 | nt | 12 | nt | nt | nt
Cc1ccc(Cn2cc(C=O)c(-c3ccc(F)cc3)n2)cc1 | 21 | nt | 57* | nt | nt | nt
c1ccc(C2OCCN3CCCCC23)cc1 (stereo unspecified) | nt | 2 | nt | 241* | 0 | 0
Cc1oc(-c2ccccc2Cl)nc1CN1C(=O)CN=C(c2ccccc2)c2ccccc21 | 60 | 7 | 95* | -1 | 0 | -16
O=C(c1ccc2c(c1)OCO2)C1CCCN(Cc2ccc(F)c(F)c2)C1 (stereo unspecified) | 9 | nt | 15 | nt | nt | nt
O=C(CN1CC=C(c2ccccc2)CC1)NC(=O)NC1CCCCC1 | nt | -2 | nt | 1 | 0 | -5
COC(=O)C1C(OC(=O)c2ccccc2)CC2CCC1N2C (stereo unspecified) | -1 | 1 | 19 | 1 | 0 | -6
O=C1NC(=O)N(Cc2ccc(F)cc2)C(=O)/C1=C\C=C\c1ccco1 | 43 | 6 | 82* | 0 | nt | -12
CC(=O)c1ccccc1NC(=O)C1C2CCC(O2)C1C(=O)O (stereo unspecified) | 38 | 2 | 68* | 1 | 0 | -5
Cc1ccc(-c2nn(Cc3ccccc3)cc2C=O)cc1 | 44 | -19 | 53* | 1 | 0 | -4
Cc1ccc2c(c1)C1CN(C)CCC1N2C(=O)COc1ccc(S(=O)(=O)N2CCOCC2)cc1 (stereo unspecified) | -1 | -2 | 14 | 0 | 0 | 76*
C1CCCN(C2CCNCC2)CC1 | -1 | nt | -20 | nt | nt | nt
C=COCCn1c(C)c(C(C)=O)c2cc(O)ccc21 | 8 | 1 | 42 | 0 | 0 | 2
O=C(c1ccc(Cl)cc1)C1CCCN(Cc2ccc3c(c2)OCCO3)C1 (stereo unspecified) | -60* | 3 | -69 | 1 | 0 | -1
O=c1[nH]c(=S)[nH]c(O)c1N=Nc1ccc2c(c1)OCO2 | -4 | -18 | -8 | 1 | 0 | 1
O=c1cccc2n1CC1CC2CN(c2nc(N3CCCCC3)nc(N3CCCCC3)n2)C1 (stereo unspecified) | 17 | 1 | 58* | 0 | 0 | -16
O=c1[nH]c(=O)n(Cc2ccccc2)c(O)c1C=NCCN1CCNCC1 | -85* | -6 | -89 | -2 | 0 | nt
Cc1cc(C(=O)N=Nc2c(O)n(C)c3ccccc23)c(C)o1 | 31 | -8 | 80* | -1 | 0 | -13
COc1cc(OC)c2c(c1)OCC1CON(C)C21 (stereo unspecified) | -78* | 1 | -81 | -2 | 0 | -13

Screening results deposited in PubChem BioAssay by several laboratories.
